Reference: PubChem BioAssay AID1159580 (chemical genetic matrix, 2015)
Values joined by “and” are separate entries in the source; they are usually repeats but may differ in a detail not shown here. Equal values may be shown once. Hit rate of the full screen: of about 5,500 compounds, about 2,000 (36%) were called active. Another 18% or so got no clear call; they are omitted. No stated cut-off is given here; in the data, active means normalized growth mostly below about 0.91 (no sharp cut-off); inconclusive means no clear call, values can overlap the other calls; inactive means mostly above about 0.92. Some of the results follow.

Test: chemical genetic growth profiling, strain panel (AID 1159580);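 further: tested at 20 µM; growth read once vehicle control cultures reached saturation at 30 °C; 1 = growth at the plate median or of vehicle wells; lower values mean less growth of the strain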
Conditions: growth OD

Measured: normalized growth

COc1ccc2c(c1OC)OC[C@@H](c1ccc(OC)c(OC)c1OC)C2
inactive: S. cerevisiae deletion strains, locus YAL013W, strain DEP1, hits give low values 1.01 | S. cerevisiae deletion strains, locus YBR021W, strain FUR4, hits give low values 0.972 | S. cerevisiae deletion strains, locus YBR229C, strain ROT2, hits give low values 1 | S. cerevisiae deletion strains, locus YCL029C, strain bik1, hits give low values 1.01 | S. cerevisiae deletion strains, locus YDL035C, strain GPR1, hits give low values 1.01 | S. cerevisiae deletion strains, locus YDL074C, strain BRE1, hits give low values 0.999 | S. cerevisiae deletion strains, locus YDL101C, strain DUN1, hits give low values 1.01 | S. cerevisiae deletion strains, locus YDL134C, strain PPH21, hits give low values 0.999 | S. cerevisiae deletion strains, locus YDL185W, strain tfp1, hits give low values 1.02 | S. cerevisiae deletion strains, locus YDL192W, strain arf1, hits give low values 1.01 | S. cerevisiae deletion strains, locus YDR101C, strain arx1, hits give low values 1 | S. cerevisiae deletion strains, locus YDR162C, strain NBP2, hits give low values 1 | S. cerevisiae deletion strains, locus YDR318W, strain mcm21, hits give low values 1.03 | S. cerevisiae deletion strains, locus YDR388W, hits give low values 1.01 | S. cerevisiae deletion strains, locus YDR502C, strain sam2, hits give low values 0.996 | S. cerevisiae deletion strains, locus YEL061C, strain CIN8, hits give low values 1.01 | S. cerevisiae deletion strains, locus YER110C, hits give low values 1 | S. cerevisiae deletion strains, locus YER155C, strain BEM2, hits give low values 1.01 | S. cerevisiae deletion strains, locus YER167W, strain BCK2, hits give low values 1.03 | S. cerevisiae deletion strains, locus YGL078C, strain dbp3, hits give low values 1 | S. cerevisiae deletion strains, locus YGL086W, strain mad1, hits give low values 0.994 | S. cerevisiae deletion strains, locus YGL248W, strain PDE1, hits give low values 1.01 | S. cerevisiae deletion strains, locus YGR078C, strain PAC10, hits give low values 0.998 | S. cerevisiae deletion strains, locus YGR135W, strain pre9, hits give low values 0.999 | S. cerevisiae deletion strains, locus YGR252W, strain gcn5, hits give low values 0.976 | S. cerevisiae deletion strains, locus YHR030C, strain SLT2, hits give low values 1.02 and 1.03 | S. cerevisiae deletion strains, locus YHR079C, strain IRE1 (second series), hits give low values 1.01 | S. cerevisiae deletion strains, locus YHR079C, strain IRE1, hits give low values 1.02 | S. cerevisiae deletion strains, locus YHR094C, strain hxt1, hits give low values 1.01 | S. cerevisiae deletion strains, locus YHR129C, strain ARP1, hits give low values 1.02 | S. cerevisiae deletion strains, locus YHR200W, strain rpn10, hits give low values 1.01 | S. cerevisiae deletion strains, locus YIL066C, strain RNR3, hits give low values 1.01 | S. cerevisiae deletion strains, locus YIL073C, strain SPO22, hits give low values 1.03 | S. cerevisiae deletion strains, locus YIL125W, strain kgd1, hits give low values 1 | S. cerevisiae deletion strains, locus YIR030C, strain dcg1, hits give low values 1.01 | S. cerevisiae deletion strains, locus YJL095W, strain BCK1, hits give low values 0.998 and 1.04 | S. cerevisiae deletion strains, locus YJL134W, strain LCB3, hits give low values 1.01 | S. cerevisiae deletion strains, locus YJL168C, strain set2, hits give low values 1.01 | S. cerevisiae deletion strains, locus YJL187C, strain SWE1 (second series), hits give low values 1 | S. cerevisiae deletion strains, locus YJR043C, strain POL32, hits give low values 1.02 | S. cerevisiae deletion strains, locus YJR066W, strain TOR1, hits give low values 0.983 | S. cerevisiae deletion strains, locus YKL009W, strain mrt4, hits give low values 1.01 | S. cerevisiae deletion strains, locus YKL068W, hits give low values 1 | S. cerevisiae deletion strains, locus YKL085W, strain MDH1 (second series), hits give low values 0.993 | S. cerevisiae deletion strains, locus YKL085W, strain MDH1, hits give low values 0.993 | S. cerevisiae deletion strains, locus YKL190W, strain CNB1, hits give low values 1.01 | S. cerevisiae deletion strains, locus YKR001C, strain vps1, hits give low values 1 | S. cerevisiae deletion strains, locus YLR039C, strain RIC1, hits give low values 1.13 | S. cerevisiae deletion strains, locus YLR058C, strain SHM2, hits give low values 1 | S. cerevisiae deletion strains, locus YLR102C, strain apc9, hits give low values 1.02 | S. cerevisiae deletion strains, locus YLR113W, strain HOG1, hits give low values 0.939 | S. cerevisiae deletion strains, locus YLR262C, strain YPT6, hits give low values 1.14 | S. cerevisiae deletion strains, locus YLR268W, strain sec22, hits give low values 0.996 | S. cerevisiae deletion strains, locus YLR330W, strain CHS5, hits give low values 1.01 | S. cerevisiae deletion strains, locus YLR342W, strain FKS1 (second series), hits give low values 1.04 | S. cerevisiae deletion strains, locus YLR371W, strain rom2, hits give low values 1.01 | S. cerevisiae deletion strains, locus YLR418C, strain cdc73, hits give low values 0.988 | S. cerevisiae deletion strains, locus YML016C, strain PPZ1, hits give low values 1.02 | S. cerevisiae deletion strains, locus YML032C, strain rad52, hits give low values 1.02 | S. cerevisiae deletion strains, locus YML124C, strain tub3, hits give low values 1 | S. cerevisiae deletion strains, locus YMR078C, strain ctf18, hits give low values 1 | S. cerevisiae deletion strains, locus YMR223W, strain ubp8, hits give low values 0.999 | S. cerevisiae deletion strains, locus YMR263W, strain SAP30, hits give low values 0.996 | S. cerevisiae deletion strains, locus YMR307W, strain GAS1, hits give low values 0.927 | S. cerevisiae deletion strains, locus YNL067W, strain RPL9B, hits give low values 1.01 | S. cerevisiae deletion strains, locus YNL183C, strain NPR1, hits give low values 0.97 | S. cerevisiae deletion strains, locus YNL233W, strain BNI4, hits give low values 0.997 | S. cerevisiae deletion strains, locus YNL250W, strain rad50, hits give low values 0.998 | S. cerevisiae deletion strains, locus YNL271C, strain bni1, hits give low values 0.999 | S. cerevisiae deletion strains, locus YNL298W, strain CLA4, hits give low values 0.998 | S. cerevisiae deletion strains, locus YNL307C, strain MCK1, hits give low values 1.04 | S. cerevisiae deletion strains, locus YNL322C, strain KRE1, hits give low values 1.01 | S. cerevisiae deletion strains, locus YNR052C, strain pop2, hits give low values 1.02 | S. cerevisiae deletion strains, locus YOL012C, strain htz1 1.06 | S. cerevisiae deletion strains, locus YOL147C, strain pex11, hits give low values 1 | S. cerevisiae deletion strains, locus YOR061W, strain CKA2, hits give low values 1.01 | S. cerevisiae deletion strains, locus YOR069W, strain VPS5, hits give low values 1.01 | S. cerevisiae deletion strains, locus YOR136W, strain idh2, hits give low values 1.01 | S. cerevisiae deletion strains, locus YOR144C, strain elg1, hits give low values 1 | S. cerevisiae deletion strains, locus YOR184W, strain ser1, hits give low values 0.976 | S. cerevisiae deletion strains, locus YOR231W, strain MKK1, hits give low values 1.06 | S. cerevisiae deletion strains, locus YOR316C, strain cot1, hits give low values 1.01 | S. cerevisiae deletion strains, locus YPL241C, strain CIN2, hits give low values 1.01 | S. cerevisiae deletion strains, locus YPL256C, strain CLN2, hits give low values 1.06 | S. cerevisiae deletion strains, locus YPR119W, strain clb2, hits give low values 1 | S. cerevisiae deletion strains, locus YPR141C, strain kar3, hits give low values 1.02 | S. cerevisiae deletion strains, locus YPR163C, strain tif3, hits give low values 1.01 | S. cerevisiae deletion strains, locus YPR167C, strain met16, hits give low values 1.01 | S. cerevisiae deletion strains, strain wtn01, hits give low values 1.02 | S. cerevisiae strains, strain wild type, hits give low values 1.01
